Screening results: PubChem BioAssay, National Center for Advancing Translational Sciences (NCATS)
A selection: hits, their analogues and other compounds. The true share with any hit is near 11%.
HEK293 tox: cytotoxic compounds in HEK 293 cells. hit rate 6.6% among 94,000. HEK 293 viability, ATP luminescence (CellTiter-Glo), 48-72 h. Potency, µM (highest dose often 115 µM), inactives show at the highest dose activity change, negative = cytotoxicity, hits mostly inhibitors. AID 1345083; note: nearly all actives have a fitted effect of over 60% in size
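HEK 293 seeded at 250 cells/well receive compound via pintool. After 48 or 72 hr at 37 degree Celsius, 5% CO2 and 95% humidity, CellTiter-Glo is dispensed and luminescence read following 10 min at room temperature.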
FLuc inh: Photinus pyralis luciferase inhibition; purified P. pyralis luciferase, luminescence, biochemical; AID 1347043; hit rate 2.5% among 76,000; P08659; Potency, µM (titrated, usually from 115 µM), usual class: inhibitors; note: nearly all actives have a fitted effect of over 65% in size
Target sequence (P08659 whole entry, looked up): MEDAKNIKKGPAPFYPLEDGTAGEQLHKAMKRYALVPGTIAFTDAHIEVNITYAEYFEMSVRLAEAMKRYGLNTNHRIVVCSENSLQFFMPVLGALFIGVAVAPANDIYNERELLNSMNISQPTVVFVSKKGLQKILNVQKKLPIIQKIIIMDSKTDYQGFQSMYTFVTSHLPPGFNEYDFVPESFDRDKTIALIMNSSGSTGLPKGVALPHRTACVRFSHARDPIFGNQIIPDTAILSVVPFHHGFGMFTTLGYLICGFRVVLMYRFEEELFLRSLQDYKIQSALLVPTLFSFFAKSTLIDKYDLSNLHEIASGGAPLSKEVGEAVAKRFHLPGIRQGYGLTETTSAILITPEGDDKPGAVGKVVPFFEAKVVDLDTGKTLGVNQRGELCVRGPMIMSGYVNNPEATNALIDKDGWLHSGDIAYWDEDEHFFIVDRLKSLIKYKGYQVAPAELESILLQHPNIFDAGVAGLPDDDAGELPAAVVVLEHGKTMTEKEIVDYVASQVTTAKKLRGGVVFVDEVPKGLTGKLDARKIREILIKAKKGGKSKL
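Cell-free enzyme assay, 10nM P. pyralis luciferase, luciferin and ATP each at 10uM. Inhibition profiled over a 6-point titration, read as luminescence.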
3T3 cytotox: NIH 3T3 cell cytotoxicity. NIH 3T3 viability, CellTiter-Glo ATP luminescence, 48-72 h. Potency, µM (top dose mostly 96.7 µM), inactives show top-dose activity change, negative = cytotoxicity, actives largely listed as inhibitors. hit rate 4.3% among 94,000. AID 1345082; note: nearly all actives have a fitted effect of over 55% in size
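Cytotoxicity is measured as loss of cellular ATP: NIH 3T3 cells (400/well) are exposed to compound for 48 or 72 hr at 37 °C, then CellTiter-Glo luminescence is imaged after 10 min at room temperature.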
hNpr1 antagonist: blocks ANP-stimulated signaling of human Npr1 receptor; P16066; HEK293 hNpr1 GloSensor cGMP, ANP-stimulated luminescence; Potency, µM (series often up to 46.3 µM), for the others: at the top dose activity change, negative = inhibition, usual class: inhibitors; hit rate 1.6% among 76,000; AID 1347048; calls by dose curve; note: nearly all actives have a fitted effect of over 60% in size
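HEK293 cells stably expressing human Npr1 and cGMP GloSensor pGS-40F, loaded 2 h with 2% GloSensor reagent, given compound 30 min at room temperature. Luminescence read before and 20 min after 0.1 nM hNppA.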
* hit, by the source's call; i = inactive; ? = inconclusive; / = no result shown; [ ] = dose if it differs, or a comment. Unless noted, calls come from the whole dose curve; as a rule, active = well fitted curve in the direction sought with a large enough effect; inconclusive = small, poorly fitted or top-dose-only effect, or another doubt; inactive = no such curve, though single readings can be large; an effect the other way counts as inactive or inconclusive. % is set by controls: 0 for no effect and ±100 for the full control effect; potency is the fitted concentration of half-maximal effect.

SMILES	HEK293 tox	FLuc inh	3T3 cytotox	hNpr1 antagonist
COCCn1ccc2c(C3=CCOCC3)nc(-c3cccc(C(N)=O)c3)cc21	?	i	25.1µM*	-2.8%[70.6 µM]
Cc1ccc(C(=O)N2CCC(Cc3nc(C(C)C)no3)CC2)cc1C	?	i	44.7µM*	?
O=C(NCc1ccccc1)c1ccccc1OC1CN(Cc2ccc(F)cc2)C1	?	i	31.6µM*	-16.7%
COc1ccc(CN2C=C(C(=O)OCc3nc(-c4cccc(C)c4)no3)C(C)=NS2(=O)=O)cc1	?	?	-27.9%	?
O=C1CN(C(=O)c2csc3nc(-c4ccc(C(F)(F)F)cc4)cn23)CCCN1	44.7µM*	7.94µM*	?	?
CC(C)CNC(=O)c1ccc2oc(-c3ccnc(Cl)c3)nc2c1	89.1µM*	/	?	/
Cn1nc(C2CC2)cc1NC(=O)C1CC1	-4.9%[230 µM]	/	-19.2%[174 µM]	/
COc1ccccc1CC(=O)NC1CCN(c2cc(-c3ccccc3)[nH]n2)C1 (stereo not drawn)	?	i	-30.7%	-14.7%
COc1ccc(OCC2CCCN(C(=O)c3cn(C4CCCCC4)nn3)C2)cc1 (stereo not drawn)	?	31.6µM*	?	-3.4%
Cc1ccc(CNC(=O)c2ccc(N3CC4CC(C3)[C@H]3CCCC(=O)N3C4)nc2)o1 (stereo partly drawn)	0.7%	i	i	4.6%
C[S+](=O)([O-])CCn1ncc2cc(OCC3CCN(C(=O)c4cccc(F)c4F)CC3)ccc21	?	i	-19.2%	-2.7%
CC(C)CCNC(=O)c1cnc2c(c1)N([S+](=O)([O-])c1cccnc1)CCC2	0.3%[172 µM]	i	?	0.0%[70.6 µM]
O=C(CN1C(=O)COc2ccc(C(=O)COc3ccccc3F)cc21)NC1CCCCC1	-18.2%	i	-10.4%	-1.2%
COc1ccccc1NC(=O)Cn1c(-c2ccc(Cl)cc2)nc(C)c(CCO)c1=O	-2.0%	i	-11.2%	3.6%
O=C(c1ccc2ncccc2c1)N1CC2CC(C1)[C@H]1CCCC(=O)N1C2 (stereo partly drawn)	13.6%	i	i	-3.4%
COC[C@@H]1CN(Cc2cccc(OC)c2OC)C[C@H]1c1ccncc1	39.8µM*	i	?	-17.2%
COc1ccccc1Nc1ncc2c(n1)CN(C(=O)c1ccc(Oc3ccccc3)cc1)CCN2	35.5µM*	i	?	-3.7%
CCCC(=O)Nc1ccccc1-c1cccc(NC(C)=O)c1	2.1%	i	-0.7%	4.8%
CCOc1ccccc1C(=O)N1CCC(Cc2nc(-c3ccc(F)cc3)no2)CC1	?	i	?	?
COc1ccc(-c2noc(CC3CCN(C(=O)C4CC4)CC3)n2)cc1	?	i	?	?
COc1ccc(-c2cc3c(=O)n(CCNC(=O)c4ccc(F)cc4)ccn3n2)cc1	?	?	-10.7%	-8.9%
CNC(=O)c1cc(C2CC2)nc2onc(C3CCN(C(=O)OC)CC3)c12	-11.7%[172 µM]	/	-20.8%[138 µM]	/
c1cc(-c2n[nH]c(CNC3CCC4(CCNCC4)CC3)n2)ccn1	-1.4%	i	-6.7%	10.6%
CC1CCCN(C(=O)c2cc(-c3ccc(C(F)(F)F)cc3)nc3c2cnn3C)C1 (stereo not drawn)	44.7µM*	/	?	/
COc1ccc(S(=O)(=O)N2CCC(n3cnnc3-c3ccccc3)CC2)cc1	-19.0%	i	-18.9%	-22.0%
SMILES	HEK293 tox	FLuc inh	3T3 cytotox	hNpr1 antagonist
COc1ccc(-c2cc(C[C@@H]3CC[C@H](O)[C@@H](CNC(=O)C(C)(C)C)O3)no2)cc1	-27.6%[172 µM]	i	-26.3%[138 µM]	2.4%[70.6 µM]
CCc1noc(-c2cn(C3CCN(C(=O)c4cccc(Cl)c4)C3)nn2)n1 (stereo not drawn)	?	i	?	-25.2%
O=c1c2nc(-c3ccc(O)c(F)c3)ccc2ncn1-c1ccc(F)cc1F	?	i	?	-1.5%[70.6 µM]
O=C(Nc1cccc(-c2nnc3n2CCCC3)c1)c1cc(-c2ccccc2)n[nH]1	28.2µM*	2.24µM*	-3.5%	?
O=C(c1cccc(F)c1)N1CCC(Cc2nc(-c3cnccn3)no2)CC1	-22.8%	i	-19.7%	-1.8%
COc1ccccc1-c1cccc(C(=O)N2CCN([S+](=O)([O-])c3ccccc3)CC2)c1	31.6µM*	/	?	/
CC1Oc2ccc(NS(=O)(=O)c3ccc(F)cc3)cc2CN(Cc2ccc(F)cc2)C1=O (stereo not drawn)	44.7µM*	i	?	-22.9%
O=[S+]([O-])(NC1CCN(c2ccc3nnc(-c4ccccc4)n3n2)C1)c1cccs1 (stereo not drawn)	?	/	-13.9%	/
COc1ccc(F)cc1-c1ccc(CN2CCC(NC(=O)Nc3ccc(C)c(F)c3)C2)cc1 (stereo not drawn)	25.1µM*	/	15.8µM*	/
COc1ccc(-c2noc([C@@H]3Cc4nc[nH]c4CN3Cc3ccc(C)cc3)n2)cc1	89.1µM*	63.1µM*	?	-24.9%[70.6 µM]
COCC1CN(C)CC12CCN(C(=O)CCCc1ccccc1)CC2 (stereo not drawn)	?	i	?	2.5%
COc1ccc(-c2nc(C)nc3c2CN([S+](=O)([O-])c2cccs2)CC3)cc1	i	/	28.2µM*	/
O=C(CC1CCCC1)N1CCCC(c2noc(COc3ccccc3F)n2)C1 (stereo not drawn)	?	i	?	-2.8%
O=C1NC(=NC2CCCCC2)C2(CCN(CC3CC3)CC2)N1c1cc(F)cc(F)c1	-11.3%	/	?	/
CCN(CC)C(=O)CCc1c(C)nn(-c2ccccc2)c1Oc1cccc(F)c1	?	i	?	-14.0%
c1ccc(CNC[C@H]2Cn3c(-c4ccccc4)cnc3CO2)cc1	?	i	-34.6%[174 µM]	-13.3%[70.6 µM]
CC(C)NC(=O)c1nc(-c2cccc(F)c2)c2cnccn12	-2.9%[172 µM]	i	-25.9%[138 µM]	-5.6%[70.6 µM]
CCNC(=O)N1CC(C(=O)NCc2cccc(F)c2)CC(c2ccc(F)c(C)c2)C1 (stereo not drawn)	?	i	?	-1.7%
COc1ccc(CN2Cc3cc(NC(=O)c4cc(OC)cc(OC)c4)ccc3OC(C)C2=O)cc1 (stereo not drawn)	20µM*	i	?	-1.9%
COc1ccc(CN(C)C2CCCc3ccccc32)cc1 (stereo not drawn)	?	i	?	-4.4%[70.6 µM]
Cc1ccc2oc([C@H]3CCN(Cc4ccc(N(C)C)cc4)C3)nc2c1	?	44.7µM*	?	-20.3%[70.6 µM]
Cn1nc2n(c1=O)CCN(S(=O)(=O)Cc1ccccc1)CC2	4.6%	/	3.8%	/
O=C(NCC1Cn2cccc2C(=O)N1Cc1cccnc1)c1n[nH]c(=O)c2ccccc12 (stereo not drawn)	-2.9%	i	39.8µM*	-1.6%
CC(C)C[C@@H]1N[C@H](C(=O)O)Cc2cn(CC3CCC3)c3cccc1c23	70.8µM*	i	79.4µM*	-10.5%[70.6 µM]
FC(F)(F)c1ccc2nc([C@H]3CCN(C4CCCCC4)C3)[nH]c2c1	?	56.2µM*	89.1µM*	-1.6%[70.6 µM]
Cc1nn(-c2ccccc2[N+](=O)[O-])c(C)c1[C@@H]1C=C[C@@H](NCc2ccco2)C1	89.1µM*	i	?	-16.9%[70.6 µM]
